Experimental data as given in paper PMC6212833.
The campaign covered roughly 2,000 compounds. About 15 (0.8%) showed an effect of 50% or more. What follows is part of a selection rich in strong results, with near analogues and random picks from the rest. Where a SMILES comes first, the peptide text is derived from it. [ ]: non-standard residue; d: D form. pGlu = O=C1CC[C@@H](C(=O)O)N1; Thz = O=C(O)[C@@H]1CSCN1

test system: Balamuthia mandrillaris (ATCC PRA-291) trophozoites, axenic culture; test: primary screen, percent inhibition; higher = more effect of the substance; conditions: 20 µM;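 further: 0% = vehicle wells and 100% = lysate wells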
Procedure: Screening of a clinically approved library of compounds, compiled by the Small Molecule Discovery Center (SMDC) at the UCSF, was completed at 20 µM in 0.2% DMSO. All 2,177 drugs in the library were stored as 10 mM stocks dissolved in 100% DMSO (Sigma-Aldrich) at −20°C. B. mandrillaris amoebae were resuspended in axenic medium and distributed into opaque 384-well plates (Corning) at a density of 3,000 amoebae per well using a BioMek NX liquid handler. Negative-control wells were treated with vehicle only (0.2% DMSO in axenic medium), and positive-control wells simulating total destruction of amoebae were seeded with amoeba lysate generated by 3 consecutive freeze-thaw cycles. Following 72 h of incubation, 30 µl of CellTiter Glo reagent (CTG; Promega) was added to each well. The luminescence was measured with a Promega GloMax-Multi+ plate reader at 2, 4, and 8 h after CTG addition. […] The B-score, representing a plate-based statistical approach for correcting row, column, and edge effects, was also calculated for each compound in the library (75).

SMILES	% Inhibition [%]
OC(CNCC(O)C1CCc2cc(F)ccc2O1)C1CCc2cc(F)ccc2O1 (centres unmarked)	6.6
CCC1(CC)C(=O)C=CNC1=O	27.7
O=C(O)CCCCC1CCSS1 (centres unmarked)	21.9
CC(C)C[C@H](NC(=O)[C@@H](Cc1c[nH]c2ccccc12)NC(=O)[C@H](Cc1ccc(O)cc1)NC(=O)[C@H](CO)NC(=O)[C@H](Cc1c[nH]c2ccccc12)NC(=O)[C@H](Cc1c[nH]cn1)NC(=O)[C@@H]1CCC(=O)N1)C(=O)N[C@@H](CCCN=C(N)N)C(=O)N1CCC[C@H]1C(=O)NCC(N)=O	9.31
O=c1c2ccccc2[se]n1-c1ccccc1	19.3
C[C@@H]1[C@H](O)[C@@H](C)/C=C/C=C/C=C/C=C/C=C/C=C/C=C/[C@H](O[C@@H]2O[C@H](C)[C@@H](O)[C@H](N)[C@@H]2O)C[C@@H]2O[C@](O)(C[C@@H](O)C[C@@H](O)[C@H](O)CC[C@@H](O)C[C@@H](O)CC(=O)O[C@H]1C)C[C@H](O)[C@H]2C(=O)O	25.1
COc1ccc2[nH]c(S(=O)Cc3ncc(C)c(OC)c3C)nc2c1 (stereo not drawn) [255785-L6]	24.6
CN1C2CCC1CC(OC(=O)[C@H](CO)c1ccccc1)C2 (some centres unmarked)	23
CN1C2C[C@@H](OC(=O)[C@H](CO)c3ccccc3)CC1[C@@H]1O[C@H]21	0.52
O=C(O)c1ccc[n+]([O-])c1	20.7
CC[C@@H]1OC(OC(c2c[nH]cn2)C(NC(=O)c2nc(C(CC(N)=O)NCC(N)C(N)=O)nc(N)c2C)C(=O)NC(C)C(O)C(C)C(=O)NC(C(=O)NCCc2nc(-c3nc(C(=O)NCCCCN=C(N)N)cs3)cs2)C(C)O)[C@@H](O[C@H]2O[C@H](CO)[C@@H](O)[C@H](OC(N)=O)[C@@H]2O)[C@@H](C)[C@@H]1C (some centres unmarked)	-5.83
CCC(=O)O[C@H]1[C@H](O[C@@H]2[C@@H](C)[C@H](O[C@H]3C[C@@](C)(OC)[C@@H](O)[C@H](C)O3)[C@@H](C)C(=O)O[C@H](CC)[C@@](C)(O)[C@H](O)[C@@H](C)C(=O)[C@H](C)C[C@@]2(C)O)O[C@H](C)C[C@@H]1N(C)C	4.56
C[N+]1(C)C2CC(OC(=O)[C@@H](CO)c3ccccc3)CC1C1OC12 (some centres unmarked)	15.9
COc1ccccc1N1CCN(CCCNc2cc(=O)n(C)c(=O)n2C)CC1	37.2
CCCCN(CCCC)CC(O)c1cc(Cl)cc2c1-c1ccc(Cl)cc1/C2=C/c1ccc(Cl)cc1 (centres unmarked)	5.93
S=P(N1CC1)(N1CC1)N1CC1	27.8
CN(C)CCOC(c1ccc(Cl)cc1)c1ccccn1 (centres unmarked)	7.85
O=C1CC[C@@H](C(=O)N2CSC[C@H]2C(=O)O)N1 ([pGlu]-[Thz]-OH)	16.6
Cc1cc2c(cc1S(N)(=O)=O)S(=O)(=O)CCC2	25.8
CO[C@@H]1[C@@H](OC(N)=O)[C@@H](O)[C@H](Oc2ccc3c(O)c(NC(=O)c4ccc(O)c(CC=C(C)C)c4)c(=O)oc3c2C)OC1(C)C	9.7

SMILES	% Inhibition [%]
CN1CCN(C(=O)O[C@H]2c3nccnc3C(=O)N2c2ccc(Cl)cn2)CC1	9.05
C[C@]12CCC3c4ccc(O)cc4CCC3C1C[C@@H](O)[C@@H]2O (some centres unmarked)	-15
N=C(N)N	14.8
CO/N=C(/C(=O)NC1C(=O)N2C(C(=O)O)=C(COC(N)=O)CSC12)c1ccco1 (centres unmarked)	41.1
CCN[C@@H](C)Cc1cccc(C(F)(F)F)c1	20.1
CN/C(=C/[N+](=O)[O-])NCCSCc1ccc(CN(C)C)o1	7.74
C=CCC1(C(C)CCC)C(=O)NC(=O)NC1=O (centres unmarked)	11.2
NC(=O)N1c2ccccc2C=Cc2ccccc21	6.46
CCCCCN(C)CCC(O)(P(=O)(O)O)P(=O)(O)O [756736-L2]	25.4
COCc1c(C(C)C)nc(C(C)C)c(/C=C/[C@@H](O)C[C@@H](O)CC(=O)O)c1-c1ccc(F)cc1	66.1
Cc1cccc(C)c1NC(=O)C1CCCCN1C (centres unmarked)	13.3
CC1=C(CC(=O)O)c2cc(F)ccc2/C1=C\c1ccc(S(C)(=O)=O)cc1	12.2
N[C@@H](CSSC[C@H](N)C(=O)O)C(=O)O	-0.0671
CO[C@@H]1[C@@H](O[C@@H]2O[C@H](C)[C@@H](O[C@H]3C[C@@](C)(O)[C@H](O)[C@H](C)O3)[C@H](N(C)C)[C@H]2O)[C@@H](CC=O)C[C@@H](C)[C@@H](O[C@H]2CC[C@H](N(C)C)[C@@H](C)O2)/C=C/C=C/C[C@H](C)OC(=O)C[C@H]1O	4.48
CC(=O)Oc1cc(C(C)C)c(OCCN(C)C)cc1C	24.8
Clc1ccccc1CN1CCc2sccc2C1	30.2
Cc1c(NC(C)C)c(=O)n(-c2ccccc2)n1C	-7.04
O=S(=O)(O)CCS	8.32
Cc1c(N(C)C)c(=O)n(-c2ccccc2)n1C	29.7
O=C(O)CCC(=O)OC[C@@H](NC(=O)C(Cl)Cl)[C@H](O)c1ccc([N+](=O)[O-])cc1	-36.5

SMILES	% Inhibition [%]
C[N+]1(C)[C@H]2CC(OC(=O)[C@H](CO)c3ccccc3)C[C@H]1C1OC12 (some centres unmarked)	14.3
CN(C)CCC[C@@]1(c2ccc(F)cc2)OCc2cc(C#N)ccc21 [131042-L4]	26.2
CCC(=O)OCC(=O)C1(OC(=O)CC)C(C)CC2C3CCC4=CC(=O)C=CC4(C)C3(Cl)C(O)CC21C (centres unmarked)	22.7
NC[C@H](O)c1ccc(O)c(O)c1 [130720-L3]	14.8
CC[C@H]1OC(=O)[C@H](C)[C@@H](O[C@H]2C[C@@](C)(OC)[C@@H](O)[C@H](C)O2)[C@H](C)[C@@H](O[C@@H]2O[C@H](C)C[C@H](N(C)C)[C@H]2O)[C@](C)(OC)C[C@@H](C)C(=O)[C@H](C)[C@@H](O)[C@]1(C)O	8.87
O=C(Nc1ccccc1)OCC(CN1CCCCC1)OC(=O)Nc1ccccc1 (centres unmarked)	9.34
CC(=O)N[C@@H](CS)C(=O)O [129971-L5]	0.0866
CCCCC1=NC2(CCCC2)C(=O)N1Cc1ccc(-c2ccccc2-c2nn[nH]n2)cc1	14.7
CN1[C@@H]2C[C@@H](OC(=O)[C@H](CO)c3ccccc3)C[C@H]1[C@@H]1O[C@@H]12	20.7
CCCCc1oc2ccccc2c1C(=O)c1cc(I)c(OCCN(CC)CC)c(I)c1	14.9
C[C@@H]1O[C@@H](O[C@H]2C[C@@H](O)[C@]3(CO)[C@H]4[C@H](O)C[C@]5(C)[C@@H](C6=CC(=O)OC6)CC[C@]5(O)[C@@H]4CC[C@]3(O)C2)[C@H](O)[C@H](O)[C@H]1O	10.8
Cc1ccccc1C(OCCN(C)C)c1ccccc1 (centres unmarked)	-5.39
CCNC(=O)CCC/C=C\C[C@@H]1[C@@H](/C=C/[C@@H](O)CCc2ccccc2)[C@H](O)C[C@@H]1O	22.9
Cc1ncc([N+](=O)[O-])n1CC(C)O (centres unmarked)	35.8
CCN(C)C(=O)Oc1cccc([C@H](C)N(C)C)c1 [756883-L2]	25.9
CCC1C(C)=NN=C(c2ccc(OC)c(OC)c2)c2cc(OC)c(OC)cc21 (centres unmarked)	11.9
COc1cc2ncnc(Nc3ccc(F)c(Cl)c3)c2cc1OCCCN1CCOCC1 [756745-L3]	-9.92
Cc1ccc(S(=O)(=O)NC(=O)NN2CCCCCC2)cc1	32
O=C(O)C1CSCN1 (centres unmarked)	29
